Inconclusive results are not listed. The source made the active and inactive calls. Calls follow the shape of the dose curve; as a rule, active = well fitted activation curve with a large enough effect; inconclusive = small, poorly fitted or top-dose-only effect; inactive = flat fitted curve, though single readings scatter.
assay: Cellular Toxicity (caspase-3) H-4-II-E (AID 663); details: H-4-II-E rat hepatoma, scaled: DMSO 0%, 100 µM tamoxifen 100%; at 92.2 µM (top of the series);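 also: cells exposed to compound for 16 hr before readout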
Method in brief: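 Rat hepatoma H-4-II-E cells (1500/well) plated 5 hr, then exposed to compound titrations for 16 hr at 37 °C. Caspase-Glo 3/7 luminescence read after 20 min at RT; data normalized to DMSO and 100 uM tamoxifen, AC50 from Hill fits.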

Which caspase-3 activation does the source give for `CC(=O)c1ccc(S(=O)(=O)NC(=O)NC2CCCCC2)cc1` here?
Its caspase-3 activation is 1.08% (inactive).

For `CCn1cc(C(=O)O)c(=O)c2ccc(C)nc21`, which caspase-3 activation is on record?
Its caspase-3 activation is -0.698% (inactive).

For `O=c1[nH]cnc2c1ncn2[C@H]1CC[C@@H](CO)O1`, which caspase-3 activation is on record?
Its caspase-3 activation is 0.398% (inactive).

For `O=c1cc(-c2ccc(O)cc2)oc2cc(O)cc(O)c12`, which caspase-3 activation is on record?
The caspase-3 activation was 9.21% (inactive).

With `O=C(O)c1cc(O)c2c(c1)C(=O)c1cccc(O)c1C2=O` as the compound, how does the caspase-3 activation read?
The caspase-3 activation was 1.57% (inactive).

Which caspase-3 activation does the source give for `O=C1NC(=O)C(c2ccccc2)(c2ccccc2)N1` here?
Its caspase-3 activation is 0.679% (inactive).

Which caspase-3 activation does the source give for `CC1=C(/C=C/C(C)=C/C=C/C(C)=C/C(=O)Nc2ccc(O)cc2)C(C)(C)CCC1` here?
Its caspase-3 activation is 91.2% (active).

Which caspase-3 activation does the source give for `O=c1c(-c2ccc(O)cc2)coc2cc(O)ccc12` here?
The caspase-3 activation was -2.27% (inactive).

For `CCCCC1C(=O)N(c2ccccc2)N(c2ccccc2)C1=O`, which caspase-3 activation is on record?
Its caspase-3 activation is 0.827% (inactive).

For `O=C(O)Cc1cccc2ccccc12`, which caspase-3 activation is on record?
Its caspase-3 activation is 0.142% (inactive).

Which caspase-3 activation does the source give for `CN(C)CCC(c1ccccc1)c1ccccn1` (stereo not drawn) here?
The caspase-3 activation was 1.53% (inactive).

Which caspase-3 activation does the source give for `CC(=O)O[C@]1(C(C)=O)CC[C@H]2[C@@H]3C=C(Cl)C4=CC(=O)[C@@H]5C[C@@H]5[C@]4(C)[C@H]3CC[C@@]21C` here?
Its caspase-3 activation is 0.0575% (inactive).

With `CCCNC(=O)NS(=O)(=O)c1ccc(Cl)cc1` as the compound, how does the caspase-3 activation read?
Its caspase-3 activation is -0.479% (inactive).

assay: Cellular Toxicity (caspase-3) Hek293 (AID 664); details: HEK293 caspase-3 activation; caspase-3 activation: at 92.2 µM (top of the series), DMSO = 0%, 100 µM tamoxifen = 100%;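 also: cells exposed to compound for 16 h at 37 °C before readout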; also: potency is read from the fitted curve at half-maximal effect
Method in brief: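 HEK293 cells in complete medium treated 16 h at 37 °C, then Caspase-Glo 3/7 luminescence read after 20 min at room temperature. Normalized to DMSO and 100 uM tamoxifen; AC50 from Hill fit of concentration-response.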

With `CC(=O)c1ccc(S(=O)(=O)NC(=O)NC2CCCCC2)cc1` as the compound, how does the “caspase-3 activation” value read?
The value was -1.72% (inactive).

For `CC/C(=C(\c1ccccc1)c1ccc(OCCN(C)C)cc1)c1ccccc1`, which caspase-3 activation is on record?
The caspase-3 activation was 147% (active).

With `CCn1cc(C(=O)O)c(=O)c2ccc(C)nc21` as the compound, how does the “caspase-3 activation” value read?
Its value is 0.275% (inactive).

Which “caspase-3 activation” value does the source give for `O=c1[nH]cnc2c1ncn2[C@H]1CC[C@@H](CO)O1` here?
Its value is 2.09% (inactive).

For `O=c1c(O)c(-c2ccc(O)cc2)oc2cc(O)cc(O)c12`, which “caspase-3 activation” value is on record?
Its value is -3.02% (inactive).

With `O=c1cc(-c2ccc(O)cc2)oc2cc(O)cc(O)c12` as the compound, how does the “caspase-3 activation” value read?
The value was -8.79% (inactive).

For `O=C(O)c1cc(O)c2c(c1)C(=O)c1cccc(O)c1C2=O`, which “caspase-3 activation” value is on record?
Its value is -3.61% (inactive).

With `O=C1NC(=O)C(c2ccccc2)(c2ccccc2)N1` as the compound, how does the “caspase-3 activation” value read?
Its value is -0.526% (inactive).

For `CC1=C(/C=C/C(C)=C/C=C/C(C)=C/C(=O)Nc2ccc(O)cc2)C(C)(C)CCC1`, which Potency is on record?
The Potency was 31.6 µM (active).

For `O=c1c(-c2ccc(O)cc2)coc2cc(O)ccc12`, which “caspase-3 activation” value is on record?
The value was -7.41% (inactive).

For `CCCCC1C(=O)N(c2ccccc2)N(c2ccccc2)C1=O`, which “caspase-3 activation” value is on record?
Its value is 1.1% (inactive).

With `O=C(O)Cc1cccc2ccccc12` as the compound, how does the “caspase-3 activation” value read?
Its value is -0.484% (inactive).

With `CN(C)CCC(c1ccccc1)c1ccccn1` (stereo not drawn) as the compound, how does the “caspase-3 activation” value read?
The value was 2.54% (inactive).

With `CC(=O)O[C@]1(C(C)=O)CC[C@H]2[C@@H]3C=C(Cl)C4=CC(=O)[C@@H]5C[C@@H]5[C@]4(C)[C@H]3CC[C@@]21C` as the compound, how does the “caspase-3 activation” value read?
Its value is 14.6% (inactive).

Which “caspase-3 activation” value does the source give for `CCCNC(=O)NS(=O)(=O)c1ccc(Cl)cc1` here?
Its value is -0.0467% (inactive).

— PubChem BioAssay (NCATS)
